According to PubChem BioAssay AID1527 (The Scripps Research Institute Molecular Screening Center, 2009):
Out of some 290,000 compounds screened, about 2,600 (0.9%) were called active. This is one part of a sample in which actives are shown more often than they occur.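 The calls were made as follows: active = inhibition above the mean of all tested compounds plus 3 SD, cutoff set per screening run (cut at about 7.5% in these data); inactive = the rest.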

system: VIM-2 metallo-beta-lactamase (Pseudomonas aeruginosa); experiment: inhibition of VIM-2 nitrocefin hydrolysis – biochemical, epi-absorbance readout, Pseudomonas aeruginosa enzyme, primary screen (AID 1527); conditions: purified VIM-2, nitrocefin hydrolysis, epi-absorbance fluorescence; at 5.6 µM; hits give high values;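 also: red hydrolysis product quenches plate fluorescence so inhibitors raise well fluorescence; 0% = enzyme with DMSO and 100% = DMSO without enzyme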

inhibition, active:
COc1ccc(-n2c(-c3ccc(OC)c(OC)c3)n[nH]c2=S)cc1 9.11%
CC(NS(=O)(=O)c1ccccc1)c1n[nH]c(=S)n1-c1ccccc1 (stereo not given) 14.9%
CCN(CC)CCCNC(=O)c1c(O)c2cc(F)cc3c2n(c1=O)C(C)CC3 (stereo not given) 8.41%
O=C1c2ccccc2C(=O)c2c1cccc2N1CCN(CCO)CC1 8.84%
CCCn1c(SCC(=O)c2ccc3c(c2)OCCO3)nnc1C(C)C 9.77%
Cn1c(=O)cc(OCCCC(=O)N2CCN(Cc3ccc4c(c3)OCO4)CC2)c2ccccc21 9.27%
Cc1cc2c(cc1C)N(Cc1ccccc1)C1=NCCCN12 8.88%
CCCN(CCC)CCNC(=O)c1cc2c(C)nc3ccccc3c2o1 10.2%
Fc1ccc(-c2ccc(CNCc3ccccn3)o2)cc1Cl 38%
COc1ccc(CCn2c(=N)c(C(=O)NCC3CCCO3)cc3c(=O)n4cccc(C)c4nc32)cc1OC (stereo not given) 16.1%
COc1cc(/C=N/Nc2nn3cnnc3c3ccccc23)cc(OC)c1OC 25.2%
CNC(=O)c1cccc2nc3ccccc3nc12 12.2%

inhibition, inactive:
O=C(/C=C/c1cccc(C(F)(F)F)c1)N1CCN(c2ccccn2)CC1 -1.71%
CCOC(=O)N1CCN(Cc2nnc(-c3ccccc3Cl)o2)CC1 -1.67%
O=C(NCCCN1CCOCC1)c1ccccc1NS(=O)(=O)c1ccc(F)cc1 -1.71%
CCCc1nn2c(=O)cc(CSCC(=O)Nc3cccc(C)c3)nc2s1 0.24%
C=CCOCCN(C)C1=NS(=O)(=O)c2ccccc21 -0.19%
CCOC(=O)CSc1nc2ccc(C)cc2[nH]1 0.26%
COc1cc(/C=N/NC(=O)Cc2ccccc2)cc(OC)c1OC -1.77%
Cc1ccc(CNC(=O)C2CCCN2S(=O)(=O)c2ccc3c(c2)C(C)(C)C(=O)N3C)cc1 (stereo not given) -0.78%
Cc1ccccc1C(CC(=O)c1cccs1)C(C#N)C#N (stereo not given) -2.96%
COc1ccc(C(=O)Nc2nc(-c3ccc(S(=O)(=O)N4CCOCC4)cc3)cs2)cc1 -4.64%
CN1CCN(c2cc3c(cc2F)c(=O)c(C(=O)O)cn3CCF)CC1 -0.28%
O=C(NC(=S)Nc1ncccn1)c1ccccc1Br -1.46%
CC(C)c1ccc(OCC(O)CN2CCN(c3ccccn3)CC2)cc1 (stereo not given) -3.55%
COc1cc(C)cc(CN2CCC(Cc3ccccc3)CC2)c1O -1.32%
CCOC(=O)C(Cc1ccc(N)cc1)N1C(=O)c2ccccc2C1=O (stereo not given) -2.51%
Brc1ccccc1C1N=C(c2ccccc2)NO1 (stereo not given) -2.78%
COc1cccc(/C=C2\Sc3ccc(C(=O)NCC4CCCO4)cc3N(C)C2=O)c1 (stereo not given) 2.03%
Cc1cc(NC(C)C)n2c(nc3ccccc32)c1C#N 6.91%
Fc1ccc(Br)cc1/C=N/n1cnnc1 1.26%
Cc1cc(OCCCCOc2ccc(C#N)cc2)ccc1[N+](=O)[O-] -2.44%
Cc1nc(/N=C(\N)NC(=O)NC2CCCCC2)nc2ccccc12 -2.89%
CCOC(=O)N1CCN(S(=O)(=O)N2CCCC(C(=O)NCCCN3CCC(C)CC3)C2)CC1 (stereo not given) -0.26%
Cc1cccc(NC(=O)C2CCCN(C(=O)NCc3ccccc3)C2)c1C (stereo not given) 0.69%
Cc1cccc(OCC(=O)NCCCNC(=O)c2ccccn2)c1 -2.83%
Cc1nc2sc(C(=O)c3ccccc3)c(N)c2c2c1CCCC2 2.15%
CC(CC(=O)N1CCN(c2ccccc2)CC1)S(=O)(=O)c1ccc2c(c1)NC(=O)CS2 (stereo not given) -2.34%
CC1CCCCC1NC(=O)/C(C#N)=C/C=C/c1ccccc1[N+](=O)[O-] (stereo not given) -2.25%
CC1CC(NC(=O)/C(C#N)=C/c2ccc[nH]2)CC(C)(C)C1 (stereo not given) -3.17%
Cc1ccn2c(c1)nc(=O)c1cc(S(=O)(=O)N3CCC(C)CC3)ccc12 3.01%
COc1ccc(C(C(=O)NC2CCCCC2)N(C(=O)c2snc(C(N)=O)c2N)c2ccccc2OC)cc1 (stereo not given) -3.87%
Cc1nn(-c2ccccc2)c(C)c1NC(=O)COc1ccc(Cl)cc1Cl -1.49%
O=C(NCCc1cccc(F)c1)C1CCCN(c2nc3ccccc3s2)C1 (stereo not given) 0.44%
CN(C)c1cc(-c2ccc(F)cc2)oc(=O)c1Cl -0.81%
COc1cccc2c(O)cc(=O)n(C)c12 -2.19%
COc1ccccc1NC(=O)C1CCN(C(=O)c2ccc(C(C)(C)C)cc2)CC1 -0.92%
O=C(Nc1ccc(S(=O)(=O)N2CCCCC2)cc1)c1cnccn1 -1.24%
COc1ccccc1NC(=O)c1cc(N2C(=O)C3C4CCC(C4)C3C2=O)ccc1Cl (stereo not given) -0.65%
O=C1/C(=C/c2ccc3c(c2)OCO3)Oc2cc(OCC(=O)N3CC(O)C[C@H]3C(=O)O)ccc21 (stereo not given in full) -0.7%
C=CCn1c(-c2sc(-c3ccccc3)nc2C)n[nH]c1=S -5.93%
CCOCCCNc1nc(-c2ccccc2)nc2ccccc12 1.44%
COc1ccc(S(=O)(=O)NCC(=O)NCc2cc(=O)n(C)c(=O)n2C)cc1F -1.12%
O=C(NCC(=O)N1CCC2(CC1)NCCc1[nH]cnc12)c1ccc(Br)cc1 0.87%
Clc1ccc2nc(-c3ccccc3)nc(C(Cl)Cl)c2c1 -4.99%
CC1CCN(CCCn2c(SCC(=O)NC3CCCC3)nc3ccccc3c2=O)CC1 -1.12%
Cc1ccc(NS(=O)(=O)c2ccc3c(c2)NC(=O)CO3)cc1 -3.86%
CCC1(C)Cc2c(sc3nc(SC)nc(N)c23)CO1 (stereo not given) -3.26%
O=C(Nc1ccc(S(=O)(=O)N2CCCCCC2)cc1)c1c(F)cccc1F -0.68%
O=C(COC(=O)c1c2c(nc3ccccc13)/C(=C\c1cccs1)CCC2)Nc1ccccc1Cl -4.79%
